# Measurements taken from the supplement of paper PMC10681739.
# Key:
# ETS1 [1] = molecular target: T1, ETS1 (UniProt P14921); experiment: ETS1 binding intensity (PBM fluorescence), ETS1 alone (arbitrary fluorescence units); higher = stronger binding; conditions: ETS1 concentration 1 nM; RUNX1 concentration 0 nM
# T1 sequence: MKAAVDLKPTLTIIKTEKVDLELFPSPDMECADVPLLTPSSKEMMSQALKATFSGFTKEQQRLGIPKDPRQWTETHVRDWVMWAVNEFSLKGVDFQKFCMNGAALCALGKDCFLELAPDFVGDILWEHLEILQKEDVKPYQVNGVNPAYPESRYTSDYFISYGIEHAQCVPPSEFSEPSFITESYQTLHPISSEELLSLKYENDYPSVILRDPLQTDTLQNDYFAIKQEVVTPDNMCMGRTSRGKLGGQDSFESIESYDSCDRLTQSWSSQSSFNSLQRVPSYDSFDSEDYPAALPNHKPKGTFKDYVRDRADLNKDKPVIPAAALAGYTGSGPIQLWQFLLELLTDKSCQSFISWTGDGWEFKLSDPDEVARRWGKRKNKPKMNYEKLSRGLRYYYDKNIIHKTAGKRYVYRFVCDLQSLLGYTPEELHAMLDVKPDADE
# RUNX1 [2] = molecular target: RUNX1 (UniProt Q01196); experiment: RUNX1 binding intensity (PBM fluorescence), RUNX1 alone (arbitrary fluorescence units); higher = stronger binding; conditions: RUNX1 concentration 2 nM; ETS1 concentration 0 nM
# Method: (§1)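 Cooperative gcPBM on 36-bp genomic probes with neighbouring ETS1 and RUNX1 sites. Recombinant human RUNX1 (2 nM) was incubated alone or with ETS1 (25 nM) and detected with anti-RUNX1 antibody plus Alexa488 secondary. Values are medians over 4 replicate spots; the RUNX1+ETS1 data were normalised to the RUNX1-only data. The probes sit in constant array flanks that are not printed.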
# ETS1 [3] = molecular target: T1, ETS1; experiment: ETS1 binding intensity (PBM fluorescence) in presence of RUNX1, normalised to ETS1-only experiment (arbitrary fluorescence units); higher = stronger binding; conditions: ETS1 concentration 1 nM; RUNX1 concentration 25 nM
# RUNX1 [4] = molecular target: RUNX1 (UniProt Q01196); experiment: RUNX1 binding intensity (PBM fluorescence) in presence of ETS1, normalised to RUNX1-only experiment (arbitrary fluorescence units); higher = stronger binding; conditions: RUNX1 concentration 2 nM; ETS1 concentration 25 nM
# Method: as §1
# 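Wherever RUNX1 binding intensity (PBM fluorescence) in presence of ETS1, normalised to RUNX1-only experiment is given: Full-length recombinant human ETS1 or RUNX1 bound to double-stranded 36-bp genomic probes on microarrays, detected by protein-specific primary antibody and Alexa488 secondary, spot fluorescence as median of four replicate spots.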
# 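Wherever RUNX1 binding intensity (PBM fluorescence), RUNX1 alone is given: Full-length recombinant human RUNX1 bound to double-stranded 36-bp genomic probes on a high-density microarray, scored as Alexa488 fluorescence per spot via anti-RUNX1 antibody, median of four replicate spots.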
# Chain of RUNX1 (Q01196 whole entry): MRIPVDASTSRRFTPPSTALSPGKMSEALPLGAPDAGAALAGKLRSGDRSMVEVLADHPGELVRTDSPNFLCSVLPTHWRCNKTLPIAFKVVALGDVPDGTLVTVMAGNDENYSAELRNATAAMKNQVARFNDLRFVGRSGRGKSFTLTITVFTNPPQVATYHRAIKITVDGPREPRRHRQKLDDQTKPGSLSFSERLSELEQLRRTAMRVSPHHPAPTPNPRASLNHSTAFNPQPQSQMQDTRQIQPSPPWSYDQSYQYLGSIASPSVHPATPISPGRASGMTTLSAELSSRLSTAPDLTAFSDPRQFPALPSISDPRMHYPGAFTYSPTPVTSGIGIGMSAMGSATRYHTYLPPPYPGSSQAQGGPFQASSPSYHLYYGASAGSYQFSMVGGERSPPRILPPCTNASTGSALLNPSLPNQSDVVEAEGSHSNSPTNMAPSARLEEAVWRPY
Sequence,ETS1 binding intensity (ETS1 [1]),RUNX1 binding intensity (RUNX1 [2]),ETS1 binding intensity (ETS1 [3]),RUNX1 binding intensity (RUNX1 [4])
GATGGGCGAGTCAGGAAACCACAGCTCTGAGGGTGG,607,950,1190,1300
GTCAGGGGAACAGGATGTGGGTGGGAGCCAGCCCCA,4250,729,5560,2540
AAAACAACTCCAGGATGTGGTTTTACTCAGAATGTA,1310,928,7410,2710
CGTGGCGGAAGCCGCGGGGACTGCGGGGGCGGAGTG,537,924,528,893
ATACAGACACAGGAAGTTGTGGGGAGTGCAAAAGCC,5090,798,5680,1530
AGGAGAACTTCCGCCCTTACTATATTACCGCCGGTA,1180,737,1090,1520
AGGCCCACCTGCTGCGGATGTGGTCTCTGTGTGTGC,2340,774,6240,1340
ACACAGAGAGTGAGAGGAAGTGGTTTAGAGATGAGA,2440,769,3210,1050
GGGGCGGCTTCCGGCGGCGTGACCTGACCGCAAGAG,995,2950,4920,9110
GCGAGCACTTCCGGTGTGTGAGCCTGCGGTTGCTAC,7480,845,22400,3050
GTGGGAGCGGAAGCCTGAGCGGCCTGCGGCCTCCGG,863,692,1070,1040
TGTCTCTGCCGCCGGAAACCGCGCCGTAGATCATGC,5360,945,7800,1420
TTGAGGGGAAGGGGAGGAAGTGGTCATTGGAACTTG,2530,776,3150,990
AACCCGGAAGTGGACACGGAGCTCGGCTGCGGCTCC,1750,705,2240,1530
GAAAGCTGCACTATTTCCTGAGGTTAGAGGTTTAAA,522,815,502,1040
ACAGTCGCACCGGAAGCTGCCCGCGGTGTTGACACA,8580,700,11300,1360
TAACTACTTCCTTTTACTATCTACCACAATTTAATT,516,1620,510,2810
GTGGTCTCTGCCACTTCCTGTGGTGTAAACAGTCTC,2680,843,3730,2890
GCCATCCAGGAAGTACAGACTCCCTGACCGCACTGA,1030,1140,5400,2110
GGCACCGGAAGTAGAGCTGCCCCTAGTTGCGGCAGT,9240,767,12800,1380
TGGGCAAGATATCCTGGAAGTGGTTAAAAAAAATTA,687,739,1050,1060

Sequence,ETS1 binding intensity (ETS1 [1]),RUNX1 binding intensity (RUNX1 [2]),ETS1 binding intensity (ETS1 [3]),RUNX1 binding intensity (RUNX1 [4])
CGCCTGCCCCACTTCCGCCCGGACCCGCAGCCCCTA,2450,1240,3210,3610
GGTCCCCCCGGTTCCGGCGCGGTTGAGGCCTTCGGT,683,758,676,1170
AGAAAAGGAAATGGTGGGCTGCACACCACAGCTCAC,477,728,461,1130
GACATGCTCCGGAAGCTTGAGGTTTTAACGTTAAGG,2040,734,5030,1390
GCCGCGCGGAAGCCTCCGCCCTGTGGTTTTGGAGCC,368,1030,993,1530
CCTTGCTGCAGGATGCTCTAACCACAAGCCCAGGAG,528,2370,2720,5330
AATCCACCGGAAACACTTAGACGCCGCAACCCCAGT,3660,895,5740,1590
TGGCGGGAGAACTTCCCCCTGTGCGGTCGCGACGTG,444,738,533,943
GCTGACCCGGAAGCGCTCGTGACCACCATCTCCGAC,1760,912,2590,1370
GGGCGGGTGAGACCAGGATGTGGGTTCCCCCACCTT,1880,775,3540,1120
AACAAAGAGAGAGGAAGTGGGTTGGGCGGGGGGGGT,1880,1010,1990,1040
CTCCCCCTTTTTTTCCTGTGGTTTCATTGCATGTTG,454,6430,566,4190
TGGCGCTTCCTGTCGCTACCGCTGCGGCCCAGGGCC,819,755,763,1860
GAGTCTACAGCGGAAGCCACCACATGCCCCACCCCC,4820,904,5330,1200
CTCTAGAGGCTTCCTGCCCAACCACCAAGAAAAAGC,598,817,668,1180
AGATTAGATGCAGGATGTGGTATACAAAGGCACGTT,2530,823,7140,1820
CCCTTCCGCGTGGGTTGCACCTGCTAACCACAGAGC,329,1090,866,1600
TGGGAACTTCCTGTGGAGGAGTGCATTGTGGGACTT,851,686,726,1630
GACATCCAGGAAGTGGTGAGAAACCACGTGTGTGTT,1630,747,4150,3070
CCCCTTAGCACAGGATGTGGTCTTTGCATCTTCATT,4640,1040,7360,2960
GCTTCTTCAGCCACATCCTGACCACAGCCCAGATTC,496,2350,1270,5070

Sequence,ETS1 binding intensity (ETS1 [1]),RUNX1 binding intensity (RUNX1 [2]),ETS1 binding intensity (ETS1 [3]),RUNX1 binding intensity (RUNX1 [4])
GCTCTGCAGGATGTGGCTGTGACCGCAGTGAGGAGC,1290,1520,11800,7480
CCGAGCTTAACGACATCCTGCGGCTCAGCGTGGAGG,435,792,471,1190
TTAACCAGACATTTCCTGTGGTCTAAGGTGACCCCA,859,1020,1090,2710
GGACAAAACATCATAGGAAGTGGGTTTTGGGGTGAG,1500,761,2950,914
GCCCAATTCCCGAATCCGGTCTGCGGCGCGCTCGGG,583,768,507,1170
TGTCTCATTTCCTGTAGGTAACAGGCACCACAATAG,1550,968,1470,1780
CCTACACTTCCCAGAGAACCTAGCGGTTACGCCAAC,401,1340,505,1560
GCCTGAGCGGAAACCCGGCGCCACCACAAGATGGCA,637,990,2040,1200
GCCCCGGAAGCTCCTTAAGGAGGACCGTGTGGGTTT,605,746,718,944
CAACCTGCTATAAGGAAGTTAAACCGCAGCTCACCG,718,3670,5980,5610
AACTAAGTGCAGGGGAAGTTGTGGTTATTTTTTACC,657,1270,3360,1760
AACATCCGGTTCCCGGTTCTGCCCCCTACCGCAGCT,3190,917,5870,3920
GTGCTCCTCGCTTCCTCCGCGGTCTTCCGAGCGGTC,465,1150,365,1370
TCCAAGGCGGAAAAAACCCGCCCTAAACCGCACCCC,464,1470,1040,1460
ACCCTTCCTGGAGCATTGTCGCAGCAACCACAACAG,457,918,975,1200
GAGGACTTCCGGGTGGGTGTGATATCTGCGGGCCCG,848,760,677,1940
GCGCCCCGCTTCCGGGGCCGCCCTAAACCGCGGCCG,944,1520,2870,3790
CTTCAGCCGCCACTTCCCCGCCCCCGCAGCCCGACA,936,1290,925,1290
TTTGTAAGAGGAGGAAGTGGTTTGTAAGAGGAGAAA,2180,835,3260,1270
CCATCTTCATACAGGATGCTGTGGTATGTAAAACAA,2110,787,3590,1240
ATGTTAACATCCTGCCATGAAAACCGCAAGAAGGGC,680,19000,3730,26000

Sequence,ETS1 binding intensity (ETS1 [1]),RUNX1 binding intensity (RUNX1 [2]),ETS1 binding intensity (ETS1 [3]),RUNX1 binding intensity (RUNX1 [4])
GCGGAGCGAGCGGCCGGATGCGGTCACCATAGAGAC,4210,917,25200,8090
CCGGGAAGGCGGAAGCAGCAGAGACGCCGCAAGGCC,1320,823,1560,980
GCCGGTGAGGGCGGAAGTGGTAAGACTGACGTGTCC,6840,709,8740,2490
AGACAGGAGTTCAGGAAGCTGCGGTCTAGATTATGT,754,1210,6250,1710
GCCGCGAGTTCCGCCGGGTGGACCACAAATCCCGAG,373,831,451,904
GGCTGGGGCGGTATCCTGTGGTCTTACTCTGGTGAC,445,1520,437,2620
ACCCCGGAAGTGTGGGCGCGGCTGCGGTTTAACCCG,2640,2220,15900,8200
TCTTTGAGAAGCGGATGTGGTAAACTTGCCTCTGTT,5970,801,36600,10000
AGCTAAACCCAGTTCCGGTGCTGTGGGGAGCTCAGA,858,741,908,1990
CTGCTAGCGGAAGCAGCCAAGCCCACAGGCTCCAGG,942,732,1140,1040
GGCGGCTTCCGGGATCTGCCTGGCGGTTGCTTTGTC,568,729,525,2140
GCCACTTCCTGGAAAACAGTAATTACCACACGTCTC,464,1100,546,2160
TACCCCGCCGGAAGCCCCCTGCTCTGTGGGAACCGG,2480,894,3660,1270
TGGGGAGGCAGGAAACGGGCCTTGTGGTTGGGGGGT,4210,770,16900,1020
GTACTGAGTCACAGGAAACCACAAGGGAAGGGTCCC,2510,1570,4720,3070
GAGCCACCGGAAACGGAGCTGCGGCCGCGCCCCGCC,5340,747,7820,1650
GCGCAAGCAGGAAGCGTTTGCGGTGATCCCGGCGAC,1890,746,9000,2000
TCTAACGCTGAAGGAGGATGTGGTTTCCTATTGGAC,1770,880,11500,2110
